The AC50 is the midpoint of the concentration-response curve, whichever way the signal moves.

The structures appear in SMILES notation. The source made the active and inactive calls. Rule for the calls: active = hit-call score of the fitted dose curve at least 0.9, where 1 is the maximum; inactive = score below 0.9.

Data on 40 compounds can be found in PubChem BioAssay (EPA / NIEHS).

Read-out in the test: succinate dehydrogenase complex iron sulfur subunit B (SDHB), SDHB (gene 6390)
The experiment in a line: LTEA_HepaRG_SDHB: Life Technologies and Expression Analysis (LTEA) Assay for succinate dehydrogenase complex iron sulfur subunit B (SDHB) using HepaRG (AID 2283528). The following applies: mRNA level, 48 h; actives raise or lower the signal. The method, then: LTEA_HepaRG is a cell based, multiplexed-readout assay that uses HepaRG, a human liver cell line, with measurements taken at 48 hours after chemical dosing on a 96-well plate.LTEA_HepaRG_SDHB is one of 102 assay component(s) measured in the LTEA HepaRG cell culture assay. It is a marker of Cell proliferation, survival, death.Data from the assay component LTEA_HepaRG_SDHB was analyzed into 1 endpoint. This assay endpoint, LTEA_HepaRG_SDHB, was analyzed with bidirectional fitting relative to DMSO as the negative control and baseline of activity. Using a type of inducible reporter, measures of mRNA induction for gain or loss-of-signal activity can be used to understand regulation of transcription factor activity. To generalize the intended target to other relatable targets, this assay endpoint is annotated to the oxidoreductase intended target family, where the subfamily is ubiquinone.
A total of 1060 chemcials from the ToxCast library were tested in eight-point concentration-response experiments. Cell culture and cytotoxicity assays were conducted at Thermo Fisher Scientific's Custom Services facility (Madison, WI). A single lot of human HepaRG cells (Thermo Fisher Scientific, Frederick, MD) was used for the cell culture experiments. 96-well format collagen type I coated plates of human HepaRG cells were prepared using established methods. Briefly, cryopreserved HepaRG cells were thawed, plated at a density of approximately 100,000 cells/well in HepaRG Thaw, Plate, and General Purpose media (HPRG770, Thermo Fisher Scientific), and incubated for 48 hours. 0.5% DMSO was selected as vehicle control to balance the requisite need of DMSO in HepaRG cultures to maintain differentiation (for example, baseline metabolism, proportions of hepatocytes vs. cholangiocytes), while enabling further hepatic receptor pathway activation (for example, PXR and CAR) in response to chemical exposure. 48 hours after plating, the culture medium was replaced with HepaRG Serum-Free Incudtion Media. Cells were exposed to each test chemical in duplicate and maintained in CO2 incubators for another 48 hours. Chemical plates were thawed to room temperature and 200x concentrations of treatment groups were prepared. 8-point conentration-reponse curves were made with the highest exposure at 100 uM, followed by half-log dilutions, all in 0.5% DMSO. Each test plate contained variouse controls, induction positive controls (1mM phenobarbital), cytotoxicity positive controls ([…] aflatoxin B1), vehicle controls (0.5% DMSO), and total lysis controls (0.5% DMSO). Cell morphology images were taken using an Essen IncuCyte FLR automated microscope, with six 96-well plates imaged in about 24 minutes. Images were captured and exported and JPEG files. Spent culture media was transfered to black-well plates for the LDH assay, and remaining media was sorted at -80 C for later use. Cells were treated with RLT buffer and frozen until shipped for gene expression analysis. Total RNA was isolated from the cell suspension in 75 uL of Buffer RLT (Qiagen, Germantown, MD 20874) by Quintiles/Expression Analysis (Durham, NC) using a custom isolation procedure. Total RNA from each plate well was transferred to a preamplification plate. Fluidigm's 96.96 Dynamic ArrayTM (Fluidigm, Amsterdam, the Netherlands) technology was used for gene expression analyses by quantitative reverse transcription polymerase chain reaction (qRT-PCR, performed by Quintiles/Expression Analysis, Durham, NC)89. Standard TaqManTM Assays (Applied Biosystems/ThermoFisher Scientific, Foster City, CA) were used to assess the expression of 93 genes selected based on their selectivity and sensitivity to important hepatic receptors known to be modulated by environmental chemicals; importance in human hepatocyte functionality; and hepatotoxicity. […]
In the case of `CCOC(=O)CCC(=O)OCC`, the result was inactive.

As for `CCOc1ccc2c(c1)C(C)=CC(C)(C)N2`, the result was inactive.

On to `CC(=O)OCCOCCOCCOC(C)=O`, for which the outcome was inactive.

As to `Cc1ccc(C(C)C)c(O)c1`, the outcome was inactive.

In the case of `CCCCCCCCCCCC(=O)OC`, the compound was classed as inactive.

For `Clc1cc(Cl)c(Cl)cc1Cl`, the call was inactive.

As for `CN1CCCC1=O`, the compound was called inactive.

Consider `CC1=C(/C=C/C(C)=C/C=C/C(C)=C/CO)C(C)(C)CCC1`, for which the result was inactive.

For `COc1cc(C=O)ccc1O`, the compound was classed as inactive.

In the case of `Oc1ccc2ccccc2c1N=Nc1ccccc1`, the compound was called inactive.

For the compound `CC1(C)NC(=O)NC1=O`, the call was inactive.

Turning to `CCCCCCCC=O`, the outcome was inactive.

In the case of `CC(=O)OC/C=C(\C)CCC=C(C)C`, the compound was called inactive.

As to `Cc1nc(C)nc(N2C[C@@H](C)N(c3ccnc([C@@H](C)O)n3)[C@@H](C)C2)n1`, the call was inactive.

For the compound `CCc1c(C(=O)NN2CCCCC2)nn(-c2ccc(Cl)cc2Cl)c1-c1ccc(Br)cc1`, the compound was called inactive.

In the case of `CCCCc1ccc2c(n1)[C@@H](c1ccc(OC)cc1C[C@H](C)C(=O)O)[C@H](C(=O)O)[C@H]2c1ccc2c(c1)OCO2`, the result was inactive.

For `C=CCc1ccc(O)c(OC)c1`, the compound was called inactive.

In the case of `O=C(O)CCCCC(=O)O`, the call was inactive.

In the case of `Cc1cccc(Nc2cc(Cl)nc(SCC(=O)O)n2)c1C`, the call was inactive.

As for `CN1CCN(Cc2cc(-c3ccc4[nH]c(=O)oc4c3)co2)[C@@H](c2ccc(F)cc2)C1`, the outcome was inactive.

For `CCCCCCCCCCCCCCCCCC(=O)O`, the result was inactive.

In the case of `O=[N+]([O-])C(CO)(CO)CO`, the compound was classed as inactive.

Turning to `CCCCCCC(=O)OCC`, the compound was called inactive.

As to `Nc1nc(N)c2nc(CNc3ccc(C(=O)N[C@@H](CCC(=O)O)C(=O)O)cc3)cnc2n1`, the compound was called inactive.

As for `CCCCC(CC)COC(=O)CC(C(=O)OCC(CC)CCCC)S(=O)(=O)O` (stereo not given), the AC50 was 86.7 µM (active).

With `NCCO`, the compound was called inactive.

On to `CCCc1cc(=O)[nH]c(=S)[nH]1`, for which the compound was called inactive.

In the case of `Cc1cccc([N+](=O)[O-])c1C`, the call was inactive.

As to `Cc1ccc(C)c(C)c1`, the outcome was inactive.

For `CCCCCC(=O)O`, the compound was classed as inactive.

For the compound `Cc1ccc(C)c(O)c1C`, the outcome was inactive.

On to `Oc1ccc2c(c1)OC[C@@H](N1CCC(O)(c3ccc(F)cc3)CC1)[C@H]2O`, for which the result was inactive.

Regarding `CC(=O)C(C)=CC1C(C)=CCCC1(C)C` (stereo not given), the call was inactive.

As for `C1CCC(SSC2CCCCC2)CC1`, the compound was classed as inactive.

`CC(CO)OC(C)CO` (stereo not given) (tested in a mixture with another compound): the result was inactive.

As for `C[Si]1(C)O[Si](C)(C)O[Si](C)(C)O[Si](C)(C)O1`, the compound was called inactive.

Turning to `Cc1cc(=O)[nH]c(=S)[nH]1`, the compound was classed as inactive.

In the case of `CC(=O)Oc1ccccc1C(=O)O`, the call was inactive.

On to `CNC(=O)[C@H]1O[C@@H](n2cnc3c(NCc4cc(Cl)ccc4OCc4cc(C)no4)ncnc32)[C@H](O)[C@@H]1N`, for which the compound was classed as inactive.

For `Cc1oc(-c2ccccc2)nc1CCOc1cccc2c1ccn2CCC(=O)O`, the compound was called inactive.
